Measurements taken from PubChem BioAssay (NCATS).
Results filed as inconclusive are left out. The source made the active and inactive calls. Unless noted, calls come from the whole dose curve.

Tests used:
[1] = target: Bile acid receptor (Homo sapiens) (UniProt Q96RI1); experiment: qHTS assay for small molecule agonists of farnesoid X receptor signaling (AID 588527); settings: HEK293T FXR-UAS-bla, beta-lactamase ratio, 16 h; activation: stronger effect = higher value;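 note: series mostly up to about 77 µM; 0% = vehicle basal and 100% = reference agonist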
In short: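 FXR-UAS-bla HEK293T, 10% dialyzed FBS; cpds up to 92 uM titration, 16 h 37 C; CCF4 dye 2 h RT; fluorescence. Normalized to chenodeoxycholic acid 100 uM (100%) and DMSO (0%); Hill fit gives EC50, efficacy.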

[2] = target: Peroxisome proliferator-activated receptor delta (Homo sapiens) (UniProt Q03181); experiment: qHTS assay for small molecule agonists of peroxisome proliferator-activated receptor delta signaling (AID 588534);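 note: 0% = DMSO basal wells and 100% = positive control agonist at 10 µM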
In short: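 Fluorescence from CCF4 substrate cleavage by beta-lactamase reporter, read 2 hrs at RT, measured agonist activity. Compounds were tested with 18 hrs exposure at 37 C. Concentration-response data fitted to Hill equation.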

[3] = qHTS assay for small molecule antagonists of peroxisome proliferator-activated receptor delta signaling (AID 588535; active = well fitted inhibition curve with a large enough effect in the signal ratio, with a control signal flat, not every such curve was filed as active; the % refers to the signal ratio;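 for max response: cells co-treated with a PPAR-delta agonist as stimulator during compound exposure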); settings: HEK293T PPARd-UAS-bla, beta-lactamase FRET ratio, 18 h; 460 nm channel
In short: (§1)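 HEK293T PPAR-delta-UAS-bla cells, 4000/well, 2% charcoal/dextran FBS; 5 h 37 C; cpd titration; 18 h 37 C; CCF4 2 h RT; FI 460/530 nm; Hill fit → IC50, efficacy.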

[4] = target: Peroxisome proliferator-activated receptor delta (Homo sapiens) (UniProt Q03181); experiment: as above
In short: as §1

[5] = target: Vitamin D3 receptor (Homo sapiens) (UniProt P11473); experiment: qHTS assay for small molecule antagonists of vitamin D receptor signaling (AID 588541);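 note: receptor activated by calcitriol during compound treatment; series mostly up to about 77 µM; % is set by controls: 0 for no effect and ±100 for the full control effect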
In short: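 Antagonist-mode beta-lactamase reporter assay: HEK293T VDR-UAS-bla cells were exposed to titrated compound alongside 1-alpha,25-dihydroxyvitamin D3 at 3 nM final for 16 h. Values were normalized to the 50 nM agonist control and DMSO basal, with IC50 and efficacy from Hill equation fits.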

[6] = target: Vitamin D3 receptor (Homo sapiens) (UniProt P11473); experiment: qHTS assay for small molecule agonists of vitamin D receptor signaling (AID 588543);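 note: 0% = DMSO basal and 100% = reference agonist control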
In short: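 GeneBLAzer VDR-UAS-bla HEK293T cells in 2% charcoal-stripped FBS medium were dosed with compound titrations for 16 h at 37 °C; CCF4 β-lactamase readout (405 nm ex, 460/530 nm em). EC50 and efficacy from Hill fits, normalized to 50 nM calcitriol (100%) and DMSO (0%).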

[7] = qHTS assay for small molecule agonists of retinoid X receptor alpha signaling (AID 588544); settings: HEK293T RXRa-UAS-bla, beta-lactamase reporter, 18 h; 530 nm emission;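 for activation: 0% = DMSO basal wells and 100% = reference agonist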
[8] = target: Retinoic acid receptor RXR-alpha (Homo sapiens) (UniProt P19793); experiment: as above
[9] = target: Thyroid hormone receptor beta (Homo sapiens) (UniProt P10828); experiment: qHTS assay for small molecule agonists of thyroid hormone receptor beta signaling (AID 588545)
In short: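 HEK 293 TR-UAS-bla; agonist mode; 18 hrs, 37 C; CCF4, ex 405/em 460 and 530 nm; norm. T3 10 nM = 100%, DMSO = 0%; Hill fit → EC50, efficacy.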

[10] = qHTS assay for small molecule activators of the p53 signaling pathway (AID 651743; active = well fitted activation curve with a large enough effect in the signal ratio, not every such curve was filed as active; the % refers to the signal ratio; note: series mostly up to about 92 µM; % of control where 0% means no effect); settings: HCT-116 p53RE-bla, beta-lactamase FRET ratio, 16 h; activation: stronger effect = higher value
In short: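 Read-out is fluorescence intensity from the LiveBLAzer B/G FRET substrate, added for 2 hours at room temperature after HCT-116 p53RE-bla cells had been incubated with compounds for 16 hours at 37 C.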

[11] = qHTS assay for small molecule activators of the nuclear factor-kappa B (NF-kB) signaling pathway (AID 651749; active = well fitted activation curve with a large enough effect in the signal ratio; the % refers to the signal ratio; note: series mostly up to about 77 µM; % of control where 0% means no effect); settings: NF-kB-bla ME-180 cells, beta-lactamase FRET ratio, 16 h; activation: stronger effect = higher value
In short: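 Readout: beta-lactamase reporter driven by an NF-kB response element, detected fluorescently as loss of FRET. Cells were the ME-180 line, treated 16 hr at 37C with pin-transferred compound.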

[12] = qHTS assay for environmental chemicals that activate the Aryl hydrocarbon Receptor (AhR) signaling pathway (AID 651777; active = well fitted curve in the direction sought with a large enough effect; an effect the other way counts as inactive or inconclusive; note: nearly all actives have a fitted effect of over 15% in size; note: potency is the fitted concentration of half-maximal effect; for activation: % of control where 0% means no effect); settings: 1A2-DRE human hepatoma cells, luciferase, 24 h; activation: stronger effect = higher value
In short: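 Human hepatoma 1A2-DRE cells stably carrying a DRE/CYP1A2 promoter–luciferase reporter, 1,200 cells/well, exposed to compound 24 hr at 37 C. Luciferase read by One-Glo luminescence after 30 min at room temperature; increased signal marks AhR activation.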

[13] = target: Peroxisome proliferator-activated receptor alpha (Homo sapiens) (UniProt Q07869); experiment: qHTS assay for small molecule agonists of the peroxisome proliferator-activated receptor alpha (PPARalpha) signaling pathway (AID 651778; active = well fitted curve in the direction sought with a large enough effect; an effect the other way counts as inactive or inconclusive; note: % of control where 0% means no effect); settings: PathHunter PPARalpha complementation, chemiluminescence, 6 h; max response: stronger effect = higher value
In short: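 Chemiluminescence from complemented enzyme reported PPARalpha activation in cells after 6 hr of compound treatment at 37 C. The detection reagent was incubated for 60 min at room temperature, and compounds were scored as agonists.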

[14] = qHTS assay for small molecule agonists of the antioxidant response element (ARE) signaling pathway measured by Nrf2-dependant transcriptional activity (AID 720636; active = well fitted curve in the direction sought with a large enough effect in the repeat runs; an effect the other way counts as inactive or inconclusive; note: % of control where 0% means no effect)
In short: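 ARE-luc HepG2 cells carrying an Nrf2-responsive luciferase reporter, in medium with 1% dialyzed FBS, exposed to compound for 16 hr at 37 C, 5% CO2. Luminescence read 30 min after ONE-Glo addition.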

[15] = qHTS assay for small molecule agonists of the antioxidant response element (ARE) signaling pathway measured by Nrf2-dependant transcriptional activity - cell viability counter screen (AID 720653; active = well fitted curve in the direction sought with a large enough effect in the repeat runs; an effect the other way counts as inactive or inconclusive; note: % is set by controls: 0 for no effect and ±100 for the full control effect); settings: ARE-bla HepG2 viability, CellTiter-Glo ATP luminescence, 16 h; max response: stronger effect = lower value
In short: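 Cytotoxicity counter screen: intracellular ATP quantified by CellTiter-Glo luminescence in the same ARE-bla HepG2 plates, after 16 h compound exposure and a 2 h beta-lactamase substrate step.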

[16] = qHTS assay for cell viability of HEK293 cells (AID 743288; active = well fitted curve in the direction sought with a large enough effect; an effect the other way counts as inactive or inconclusive; note: % is set by controls: 0 for no effect and ±100 for the full control effect; nearly all actives have a fitted effect of over 50% in size); settings: ATP luminescence (CellTiter-Glo), 18 h; max response: stronger effect = lower value
In short: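 Parental HEK293 cells were seeded at 2,000 cells/well, rested at least 5 h at 37 C, then exposed to compounds in DMSO for 18 h at 37 C. Viability was read as ATP-dependent luciferase luminescence after 30 min at room temperature.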

[17] = qHTS assay for cell viability of the p53RE-bla HCT-116 cell line (AID 743292; active = well fitted curve in the direction sought with a large enough effect; an effect the other way counts as inactive or inconclusive; note: % is set by controls: 0 for no effect and ±100 for the full control effect; nearly all actives have a fitted effect of over 55% in size)
In short: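 CellSensor p53RE-bla HCT-116 cells (4,000/well) pre-incubated 5 h at 37 C, then exposed to compounds in DMSO for 16 h at 37 C. Viability read as ATP content by CellTiter-Glo luminescence after 30 min at room temperature.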

[18] = target: Nuclear receptor subfamily 1 group I member 2 (Rattus norvegicus) (UniProt Q9R1A7); experiment: qHTS assay for small molecule activators of the rat pregnane X receptor (rPXR) signaling pathway (AID 651751; call rule not given here; note: 0% is about no effect); settings: rPXR reporter cells, luciferase (One-Glo), 24 h
[19] = qHTS assay for small molecule antagonists of retinoid X receptor alpha signaling (AID 588546; active = well fitted inhibition curve with a large enough effect in the signal ratio, with a control signal flat, not every such curve was filed as active; the % refers to the signal ratio;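 note: cells stimulated with 9-cis-retinoic acid as agonist; % is set by controls: 0 for no effect and ±100 for the full control effect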); settings: HEK293T RXRa-UAS-bla, beta-lactamase ratio, antagonist mode; measured here: W530 green channel, cytotoxicity proxy
In short: (§2)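 Beta-lactamase reporter inhibition, read as CCF4 fluorescence ratio (ex 405, em 460/530 nm) after 2 h at RT. HEK293T UAS-bla cells, 2500/well, were stimulated with 9-cis-RA at 500 or 100 nM final alongside test compound for 18 h at 37 C.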

[20] = target: Retinoic acid receptor RXR-alpha (Homo sapiens) (UniProt P19793); experiment: as above; settings: HEK293T RXRa-UAS-bla, beta-lactamase ratio, antagonist mode
In short: as §2

Sequence of Nuclear receptor subfamily 1 group I member 2 (Rattus norvegicus) (Q9R1A7 whole entry, looked up): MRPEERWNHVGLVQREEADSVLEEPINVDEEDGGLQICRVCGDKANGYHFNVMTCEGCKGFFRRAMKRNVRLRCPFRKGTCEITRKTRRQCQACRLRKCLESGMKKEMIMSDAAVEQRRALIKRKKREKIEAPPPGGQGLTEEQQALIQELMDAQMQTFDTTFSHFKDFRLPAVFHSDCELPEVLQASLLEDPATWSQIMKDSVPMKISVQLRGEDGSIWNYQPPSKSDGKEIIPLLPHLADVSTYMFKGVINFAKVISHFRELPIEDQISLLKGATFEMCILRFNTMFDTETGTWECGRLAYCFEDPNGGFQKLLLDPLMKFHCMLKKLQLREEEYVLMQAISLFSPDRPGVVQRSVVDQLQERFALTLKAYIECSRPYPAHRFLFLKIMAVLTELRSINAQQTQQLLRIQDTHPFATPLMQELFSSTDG
Sequence of Peroxisome proliferator-activated receptor alpha (Homo sapiens) (Q07869 whole entry, looked up): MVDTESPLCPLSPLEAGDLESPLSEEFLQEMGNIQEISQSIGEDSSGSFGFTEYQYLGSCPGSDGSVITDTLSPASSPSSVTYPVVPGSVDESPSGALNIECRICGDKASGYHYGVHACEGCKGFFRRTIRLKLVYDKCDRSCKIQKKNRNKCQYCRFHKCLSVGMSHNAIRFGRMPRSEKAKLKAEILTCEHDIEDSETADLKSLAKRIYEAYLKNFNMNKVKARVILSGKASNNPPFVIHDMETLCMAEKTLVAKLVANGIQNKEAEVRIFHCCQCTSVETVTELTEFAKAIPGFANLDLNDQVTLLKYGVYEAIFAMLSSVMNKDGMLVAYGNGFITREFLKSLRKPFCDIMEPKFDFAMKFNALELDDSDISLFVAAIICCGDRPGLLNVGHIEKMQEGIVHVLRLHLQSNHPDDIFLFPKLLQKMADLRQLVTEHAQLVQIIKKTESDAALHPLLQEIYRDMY
Sequence of Retinoic acid receptor RXR-alpha (Homo sapiens) (P19793 whole entry, looked up): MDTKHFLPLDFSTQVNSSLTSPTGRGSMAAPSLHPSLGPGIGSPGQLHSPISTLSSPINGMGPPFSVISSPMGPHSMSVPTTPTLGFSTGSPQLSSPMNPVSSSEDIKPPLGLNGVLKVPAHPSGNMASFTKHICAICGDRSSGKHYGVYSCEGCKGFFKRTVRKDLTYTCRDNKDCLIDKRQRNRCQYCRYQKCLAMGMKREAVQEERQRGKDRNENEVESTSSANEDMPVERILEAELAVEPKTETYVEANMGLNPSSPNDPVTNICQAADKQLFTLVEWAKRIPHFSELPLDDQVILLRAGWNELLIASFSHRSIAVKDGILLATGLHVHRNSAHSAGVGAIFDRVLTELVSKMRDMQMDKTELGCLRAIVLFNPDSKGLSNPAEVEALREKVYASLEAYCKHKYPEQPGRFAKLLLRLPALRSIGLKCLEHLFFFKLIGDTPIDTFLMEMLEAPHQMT
Sequence of Thyroid hormone receptor beta (Homo sapiens) (P10828 whole entry, looked up): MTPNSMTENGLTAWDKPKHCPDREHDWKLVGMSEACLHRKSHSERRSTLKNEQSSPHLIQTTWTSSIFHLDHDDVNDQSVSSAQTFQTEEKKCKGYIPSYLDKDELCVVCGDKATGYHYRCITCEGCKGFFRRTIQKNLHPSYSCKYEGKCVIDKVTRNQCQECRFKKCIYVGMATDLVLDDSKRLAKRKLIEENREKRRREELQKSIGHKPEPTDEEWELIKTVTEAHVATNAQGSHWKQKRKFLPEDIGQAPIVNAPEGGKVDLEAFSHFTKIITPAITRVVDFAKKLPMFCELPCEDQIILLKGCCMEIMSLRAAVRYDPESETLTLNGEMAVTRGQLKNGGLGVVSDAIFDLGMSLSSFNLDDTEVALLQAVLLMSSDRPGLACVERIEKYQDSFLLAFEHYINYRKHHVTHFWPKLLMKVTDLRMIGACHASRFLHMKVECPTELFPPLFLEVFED
Sequence of Bile acid receptor (Homo sapiens) (Q96RI1 whole entry, looked up): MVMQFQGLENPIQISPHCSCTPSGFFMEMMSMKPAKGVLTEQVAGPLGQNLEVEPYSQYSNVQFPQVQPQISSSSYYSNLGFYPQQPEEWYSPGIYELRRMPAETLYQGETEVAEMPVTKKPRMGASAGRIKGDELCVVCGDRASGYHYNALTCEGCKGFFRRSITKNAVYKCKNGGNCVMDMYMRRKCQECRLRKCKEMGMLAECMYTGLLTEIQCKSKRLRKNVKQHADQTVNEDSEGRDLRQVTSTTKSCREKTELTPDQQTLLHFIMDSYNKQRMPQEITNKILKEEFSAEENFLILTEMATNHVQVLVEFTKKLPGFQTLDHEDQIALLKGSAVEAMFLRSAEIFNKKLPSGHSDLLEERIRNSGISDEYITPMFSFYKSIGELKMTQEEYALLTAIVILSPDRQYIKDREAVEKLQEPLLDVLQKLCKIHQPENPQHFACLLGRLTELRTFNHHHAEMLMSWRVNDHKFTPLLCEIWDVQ
Sequence of Peroxisome proliferator-activated receptor delta (Homo sapiens) (Q03181 whole entry, looked up): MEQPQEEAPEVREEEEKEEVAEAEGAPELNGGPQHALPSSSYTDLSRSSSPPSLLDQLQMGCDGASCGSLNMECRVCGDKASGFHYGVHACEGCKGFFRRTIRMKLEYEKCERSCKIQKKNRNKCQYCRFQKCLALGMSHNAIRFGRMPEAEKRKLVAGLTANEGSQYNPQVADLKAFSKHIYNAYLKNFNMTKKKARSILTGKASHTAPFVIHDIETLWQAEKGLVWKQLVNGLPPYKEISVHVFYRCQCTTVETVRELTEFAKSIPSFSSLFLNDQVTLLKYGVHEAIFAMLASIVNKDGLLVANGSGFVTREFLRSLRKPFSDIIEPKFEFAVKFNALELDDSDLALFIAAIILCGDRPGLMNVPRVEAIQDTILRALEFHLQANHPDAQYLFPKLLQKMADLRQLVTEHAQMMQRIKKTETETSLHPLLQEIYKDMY
Sequence of Vitamin D3 receptor (Homo sapiens) (P11473 whole entry, looked up): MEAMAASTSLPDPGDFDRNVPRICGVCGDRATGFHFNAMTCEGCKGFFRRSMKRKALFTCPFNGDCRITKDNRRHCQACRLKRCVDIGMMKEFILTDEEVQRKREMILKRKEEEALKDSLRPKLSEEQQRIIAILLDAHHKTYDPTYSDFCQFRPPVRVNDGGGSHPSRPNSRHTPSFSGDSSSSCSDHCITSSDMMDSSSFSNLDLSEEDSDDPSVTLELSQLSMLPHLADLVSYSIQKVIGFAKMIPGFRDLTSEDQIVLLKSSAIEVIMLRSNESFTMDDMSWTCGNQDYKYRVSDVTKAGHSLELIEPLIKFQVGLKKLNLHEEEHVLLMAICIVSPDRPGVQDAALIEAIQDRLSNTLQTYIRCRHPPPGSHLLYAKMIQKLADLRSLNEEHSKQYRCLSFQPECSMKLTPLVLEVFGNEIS

For `CCCSP(=O)(OCC)Oc1ccc(Br)cc1Cl` (configuration not stated), the activation [1] was 3.54% (inactive), the outcome [2] was “inactive” and the max response [3] was 5.89%. For the same compound, the Potency [4] was “inactive”, the Potency [5] was “inactive” and the outcome [6] was “inactive”. The max response [7] was 0.651%, the Potency [8] was “inactive” and the Potency [9] was “inactive”. For the same compound, the activation [10] was 3.94% (inactive), the activation [11] was 0.74% (inactive) and the activation [12] was 3.36% (inactive). For the same compound, the max response [13] was -0.001% (inactive), the Potency [14] was “inactive” and the max response [15] was -7.9% (inactive). The max response [16] was -22.2% (inactive), the Potency [17] was “inactive” and the max response [18] was 7.3% (inactive).
For `Cc1cc(C2CC2)nc(Nc2ccccc2)n1`, the activation [1] was -4.1% (inactive), the outcome [2] was “inactive” and the max response [3] was 1.7%. The Potency [4] was “inactive”, the Potency [5] was “inactive” and the outcome [6] was “inactive”. The max response [7] was 7.71%, the Potency [8] was “inactive” and the Potency [9] was “inactive”. The max response [19] was -2.59%, the max response [20] was -23.3% (inactive) and the max response [13] was 5.58% (inactive). For the same compound, the max response [15] was 0.0652% (inactive) and the Potency [17] was “inactive”.
With `FC(F)C(F)(F)OCC(Cn1cncn1)c1ccc(Cl)cc1Cl` (configuration not stated) the activation [1] was 1.13% (inactive), the outcome [2] was “inactive” and the Potency [5] was “inactive”. For the same compound, the outcome [6] was “inactive”, the max response [7] was 14% and the Potency [8] was “inactive”. The Potency [9] was “inactive”, the max response [19] was -6.39% and the max response [20] was 4.82% (inactive). For the same compound, the activation [10] was 0.478% (inactive), the activation [11] was 0.464% (inactive) and the activation [12] was 2.65% (inactive). For the same compound, the max response [13] was -0.725% (inactive), the Potency [14] was “inactive” and the max response [15] was 4.71% (inactive). The max response [16] was -9.21% (inactive) and the Potency [17] was “inactive”.
For `CCC(CC)Nc1c([N+](=O)[O-])cc(C)c(C)c1[N+](=O)[O-]`, the outcome [2] was “inactive”, the max response [3] was -38.2% and the Potency [4] was “inactive”. For the same compound, the Potency [5] was “inactive”, the outcome [6] was “inactive” and the max response [7] was 4.16%. For the same compound, the Potency [8] was “inactive”, the Potency [9] was “inactive” and the activation [10] was -0.326% (inactive). The activation [11] was -1.58% (inactive), the activation [12] was 4.64% (inactive) and the max response [13] was -0.0369% (inactive). For the same compound, the Potency [14] was “inactive”, the max response [15] was -7.95% (inactive) and the max response [16] was -2.98% (inactive). The Potency [17] was “inactive”.
With `Cc1nn(-c2cc(NS(C)(=O)=O)c(Cl)cc2Cl)c(=O)n1C(F)F` the outcome [2] was “inactive”, the max response [3] was -1.23% and the Potency [4] was “inactive”. For the same compound, the Potency [5] was “inactive”, the outcome [6] was “inactive” and the max response [7] was 10.2%. The Potency [8] was “inactive”, the Potency [9] was “inactive” and the max response [19] was -3.07%. The max response [20] was -28.1% (inactive), the activation [10] was -4.43% (inactive) and the activation [12] was -2.63% (inactive). The max response [13] was -0.197% (inactive), the Potency [14] was “inactive” and the max response [15] was 1.41% (inactive). The max response [16] was -6.27% (inactive), the Potency [17] was “inactive” and the max response [18] was -0.675% (inactive).
For `CCN(CC)C(=O)SCc1ccc(Cl)cc1`, the activation [1] was 5.41% (inactive), the Potency [5] was “inactive” and the outcome [6] was “inactive”. The max response [7] was 0.303%, the Potency [8] was “inactive” and the max response [19] was -13.2%. The max response [20] was -31.3% (inactive), the activation [10] was 1.13% (inactive) and the activation [11] was -0.511% (inactive). For the same compound, the activation [12] was 2.07% (inactive), the max response [13] was -1.35% (inactive) and the max response [15] was -5.19% (inactive). The max response [16] was -14.7% (inactive), the Potency [17] was “inactive” and the max response [18] was 1.53% (inactive).
In the case of `O=C(NC(=O)c1c(F)cccc1F)Nc1cc(Cl)c(OC(F)(F)C(F)C(F)(F)F)c(Cl)c1F` (configuration not stated), the outcome [2] is reported as “inactive”, the max response [3] is reported as 39.8% and the Potency [4] is reported as “inactive”. The outcome [6] was “inactive”, the max response [7] was 23% and the Potency [8] was “inactive”. The Potency [9] was “inactive”, the max response [19] was -6.84% and the max response [20] was 4.34% (inactive). For the same compound, the activation [10] was 2.49% (inactive), the activation [11] was 4.04% (inactive) and the activation [12] was 6.63% (inactive). For the same compound, the max response [13] was 6.43% (inactive), the max response [15] was -22% (inactive) and the max response [16] was -24.3% (inactive). The Potency [17] was “inactive” and the max response [18] was 9.17% (inactive).
With `CCOC(=O)COc1cc(-c2nn(C)c(OC(F)F)c2Cl)c(F)cc1Cl` the max response [3] was 58.4%, the Potency [4] was “inactive” and the Potency [5] was “inactive”. The max response [7] was 3.77%, the Potency [8] was “inactive” and the Potency [9] was “inactive”. The max response [19] was 16.9%, the max response [20] was -15.1% (inactive) and the activation [10] was -1.21% (inactive). The activation [11] was 1.18% (inactive), the Potency [12] was 44.7 µM (active) and the max response [13] was -0.355% (inactive). For the same compound, the Potency [14] was “inactive”, the max response [15] was 13.2% (inactive) and the max response [16] was -5.44% (inactive). For the same compound, the Potency [17] was “inactive” and the max response [18] was 0.553% (inactive).
For `CS(=O)(=O)NC(=O)c1cc(Oc2ccc(C(F)(F)F)cc2Cl)ccc1[N+](=O)[O-]`, the activation [1] was -9.24% (inactive), the Potency [5] was “inactive” and the outcome [6] was “inactive”. The max response [7] was 1.68%, the Potency [8] was “inactive” and the max response [19] was -6.47%. For the same compound, the max response [20] was -2.65% (inactive), the activation [10] was -3.62% (inactive) and the activation [12] was 0.872% (inactive). The max response [13] was -2.59% (inactive), the Potency [14] was “inactive” and the max response [15] was -2.76% (inactive). For the same compound, the max response [16] was -3.04% (inactive), the Potency [17] was “inactive” and the max response [18] was -4.18% (inactive).
